Experimental data: the supplement of paper PMC8728848
The entries come from a sample that favours the strongest signals as a whole.

How the values were obtained:
Experiment in all cases: glycan array binding signal (z-score within array); higher = stronger binding
Details in all cases: glycan notation: IUPAC condensed, linker removed
[1] = biological target: GlcNAc(b1-3)Gal(b1-4)GlcNAc(b1-3)Gal(b1-4)GlcNAc(b1-2)Man(a1-3)[GlcNAc(b1-3)Gal(b1-4)GlcNAc(b1-3)Gal(b1-4)GlcNAc(b1-2)Man(a1-6)]Man(b1-4)GlcNAc(b1-4)GlcNAc
Method in brief: (§1)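 Arrays were curated from the Consortium for Functional Glycomics database, 3228 in total, and kept only where the protein sequence was available. Binding is expressed as a within-array Z-score. This score was averaged across arrays of the same protein sequence at different concentrations or buffers and across linkers, and negative values can be read as non-binding.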

[2] = biological target: GlcNAc(b1-3)Gal(b1-4)GlcNAc(b1-3)Gal(b1-4)GlcNAc(b1-3)Gal(b1-4)GlcNAc(b1-2)Man(a1-3)[GlcNAc(b1-3)Gal(b1-4)GlcNAc(b1-3)Gal(b1-4)GlcNAc(b1-3)Gal(b1-4)GlcNAc(b1-2)Man(a1-6)]Man(b1-4)GlcNAc(b1-4)[Fuc(a1-6)]GlcNAc
Method in brief: as §1

[3] = biological target: GlcNAc(b1-3)Gal(b1-4)GlcNAc(b1-3)Gal(b1-4)GlcNAc(b1-3)Gal(b1-4)GlcNAc(b1-2)[GlcNAc(b1-3)Gal(b1-4)GlcNAc(b1-3)Gal(b1-4)GlcNAc(b1-3)Gal(b1-4)GlcNAc(b1-6)]Man(a1-6)[GlcNAc(b1-3)Gal(b1-4)GlcNAc(b1-3)Gal(b1-4)GlcNAc(b1-3)Gal(b1-4)GlcNAc(b1-2)Man(a1-3)]Man(b1-4)GlcNAc(b1-4)[Fuc(a1-6)]GlcNAc
Method in brief: as §1

[4] = biological target: GlcNAc(b1-3)Gal(b1-4)GlcNAc(b1-3)Gal(b1-4)GlcNAc(b1-3)Gal(b1-4)GlcNAc(b1-3)Gal(b1-4)GlcNAc(b1-2)[GlcNAc(b1-3)Gal(b1-4)GlcNAc(b1-3)Gal(b1-4)GlcNAc(b1-3)Gal(b1-4)GlcNAc(b1-3)Gal(b1-4)GlcNAc(b1-6)]Man(a1-6)[GlcNAc(b1-3)Gal(b1-4)GlcNAc(b1-3)Gal(b1-4)GlcNAc(b1-3)Gal(b1-4)GlcNAc(b1-3)Gal(b1-4)GlcNAc(b1-2)Man(a1-3)]Man(b1-4)GlcNAc(b1-4)[Fuc(a1-6)]GlcNAc
Method in brief: as §1

[5] = biological target: GlcNAc(b1-3)Gal(b1-4)GlcNAc(b1-3)Gal(b1-4)GlcNAc(b1-3)GalNAc
Method in brief: as §1

[6] = biological target: GlcNAc(b1-4)GlcNAc(b1-4)GlcNAc(b1-4)GlcNAc(b1-4)GlcNAc(b1-4)GlcNAc
Method in brief: as §1

[7] = biological target: Man(a1-2)Man(a1-2)Man(a1-6)[Man(a1-3)]Man
Method in brief: as §1

[8] = biological target: Man(a1-2)Man(a1-3)[Man(a1-2)Man(a1-6)]Man(a1-6)[Man(a1-2)Man(a1-2)Man(a1-3)]Man
Method in brief: as §1

[9] = biological target: Neu5Ac(a2-3)Gal(b1-3)GalNAc(b1-4)[Neu5Ac(a2-3)]Gal(b1-4)Glc
Method in brief: as §1

[10] = biological target: Neu5Ac(a2-3)Gal(b1-3)GalNAc(b1-4)[Neu5Ac(a2-8)Neu5Ac(a2-3)]Gal(b1-4)Glc
Method in brief: as §1

[11] = biological target: Neu5Ac(a2-3)Gal(b1-3)GlcNAc(b1-2)Man
Method in brief: as §1

[12] = biological target: Neu5Ac(a2-3)Gal(b1-3)[Neu5Ac(a2-6)]GalNAc
Method in brief: as §1

[13] = biological target: Neu5Ac(a2-3)Gal(b1-4)GlcNAc(b1-2)[Neu5Ac(a2-3)Gal(b1-4)GlcNAc(b1-6)]Man(a1-6)[Neu5Ac(a2-3)Gal(b1-4)GlcNAc(b1-2)Man(a1-3)][GlcNAc(b1-4)]Man(b1-4)GlcNAc(b1-4)GlcNAc
Method in brief: as §1

[14] = biological target: Neu5Ac(a2-3)Gal(b1-4)GlcNAc(b1-3)Gal(b1-4)GlcNAc(b1-3)Gal(b1-4)GlcNAc(b1-2)Man(a1-3)[Neu5Ac(a2-3)Gal(b1-4)GlcNAc(b1-3)Gal(b1-4)GlcNAc(b1-3)Gal(b1-4)GlcNAc(b1-2)Man(a1-6)]GalNAc
Method in brief: as §1

[15] = biological target: Neu5Ac(a2-6)Gal(b1-4)GlcNAc(b1-3)Gal(b1-4)GlcNAc(b1-3)Gal(b1-4)GlcNAc(b1-2)Man(a1-3)[Neu5Ac(a2-6)Gal(b1-4)GlcNAc(b1-3)Gal(b1-4)GlcNAc(b1-3)Gal(b1-4)GlcNAc(b1-2)Man(a1-6)]GalNAc
Method in brief: as §1

[16] = biological target: Neu5Ac(a2-6)GlcNAc(b1-4)GlcNAc
Method in brief: as §1

[17] = biological target: Neu5Ac(a2-8)Neu5Ac(a2-3)[GalNAc(b1-4)]Gal(b1-4)Glc
Method in brief: as §1

[18] = biological target: Neu5Ac(a2-8)Neu5Ac(a2-8)Neu5Ac(a2-3)[Gal(b1-3)GalNAc(b1-4)]Gal(b1-4)Glc
Method in brief: as §1

Neu5Gc(a2-3)Gal(b1-4)Glc = biological target: Neu5Gc(a2-3)Gal(b1-4)Glc
Method in brief: as §1

[19] = biological target: Neu5Gc(a2-8)Neu5Gc(a2-3)Gal(b1-4)GlcNAc(b1-3)Gal(b1-4)GlcNAc
Method in brief: as §1

B1: MPA (Maclura pomifera), P18674 (protein)
chain: GVTFDDGAYTGIREINFEYNSETAIGGLRVTYDLNGMPFVAEDHKSFITGFKPVKISLEFPSEYIVEVSGYVGKVEGYTVIRSLTFKTNKQTYGPYGVTNGTPFSLPIENGLIVGFKGSIGYWLDYFSIYLSL
- glycan array binding signal (z-score) [1]: 3.5
- glycan array binding signal (z-score) [2]: 5.73
- glycan array binding signal (z-score) [3]: 4.46
- glycan array binding signal (z-score) [4]: 0.56
- glycan array binding signal (z-score) [5]: -0.343
- glycan array binding signal (z-score) [6]: -0.082
- glycan array binding signal (z-score) [7]: -0.161
- glycan array binding signal (z-score) [8]: -0.215
- glycan array binding signal (z-score) [9]: -0.301
- glycan array binding signal (z-score) [10]: -0.179
- glycan array binding signal (z-score) [11]: 1.21
- glycan array binding signal (z-score) [12]: 0.304
- glycan array binding signal (z-score) [13]: -0.334
- glycan array binding signal (z-score) [14]: 3.56
- glycan array binding signal (z-score) [15]: 6.71
- glycan array binding signal (z-score) [16]: -0.39
- glycan array binding signal (z-score) [17]: -0.273
- glycan array binding signal (z-score) [18]: -0.044
- glycan array binding signal (z-score) (Neu5Gc(a2-3)Gal(b1-4)Glc): -0.156
- glycan array binding signal (z-score) [19]: -0.219
